Assay results published in PubChem BioAssay AID434985 (The Scripps Research Institute Molecular Screening Center, 2010).
The other results are listed elsewhere or left out.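 The calls were made as follows: active = mean percent activation over triplicates above a cutoff set from solvent-only control plates; inactive = the rest.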

target: Oxytocin receptor (Homo sapiens) (UniProt P30559); assay: enhancers of OXTR calcium response, retest – fluorescence, CHO-OTR cells, triplicate, confirmation (AID 434985); conditions: Fluo-8 calcium fluorescence, potentiation, at 3 µM, hits give high values, scaled from low-dose to maximal oxytocin;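 also: compounds tested in the presence of an EC15 dose of oxytocin; 0% = EC15 oxytocin with DMSO and 100% = EC100 oxytocin with DMSO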
Sequence (P30559 whole entry, looked up): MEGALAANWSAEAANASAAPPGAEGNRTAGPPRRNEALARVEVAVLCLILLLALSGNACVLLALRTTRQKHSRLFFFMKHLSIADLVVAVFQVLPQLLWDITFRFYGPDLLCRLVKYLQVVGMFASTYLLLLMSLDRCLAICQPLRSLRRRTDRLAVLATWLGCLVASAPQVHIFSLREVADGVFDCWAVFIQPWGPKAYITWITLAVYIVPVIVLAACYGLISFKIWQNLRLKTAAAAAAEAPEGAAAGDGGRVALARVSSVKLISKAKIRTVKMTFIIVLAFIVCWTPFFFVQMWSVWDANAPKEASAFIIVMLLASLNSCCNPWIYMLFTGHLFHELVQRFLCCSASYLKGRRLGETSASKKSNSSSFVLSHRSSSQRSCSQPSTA

activation, inactive:
COc1cc2c(cc1OC)C(c1ccc(C)o1)CC(=O)N2 (configuration not stated) -4.74%
CNc1nnc(-c2ccco2)s1 -4.03%
CCCCn1c(N)c(N2CCOCC2)c(=O)n(CC(=O)NCCc2ccccc2)c1=O -3.12%
Cc1ccc(OCC(O)CN2CCN(CC(O)COc3ccc(C)cc3Cl)CC2)c(Cl)c1 (configuration not stated) -3.49%
CCCCNc1c(-c2ccc(OC)c(Sc3ccc(OC)cc3)c2)nc2ccc(Cl)cn12 -4.15%
COCCn1c(CN(Cc2ccccc2)Cc2ccccc2)nc2c1c(=O)n(C)c(=O)n2C -1.46%
Cc1cc(C)cc(NC(=O)CSc2ccccc2)c1 -0.71%
